High-throughput results (PubChem BioAssay)
SF1 inhibitor – inhibitors of human SF-1, primary screen, cell-based, CHO-K1, Gal4-SF-1 LBD, luciferase luminescence; AID 525, 2006; inhibition, % at 10 µM; CHO-K1 Gal4-SF-1 LBD luciferase reporter; 65,000 tested, 0.55% active;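 active means inhibition above the mean inhibition of all tested compounds plus 3 SD, cut at about 48% in these data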;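 further: 0% = SF-1 transfected cells with DMSO and 100% = mock-transfected cells lacking SF-1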
Target sequence (Q13285 whole entry, looked up, the tested form may be a part): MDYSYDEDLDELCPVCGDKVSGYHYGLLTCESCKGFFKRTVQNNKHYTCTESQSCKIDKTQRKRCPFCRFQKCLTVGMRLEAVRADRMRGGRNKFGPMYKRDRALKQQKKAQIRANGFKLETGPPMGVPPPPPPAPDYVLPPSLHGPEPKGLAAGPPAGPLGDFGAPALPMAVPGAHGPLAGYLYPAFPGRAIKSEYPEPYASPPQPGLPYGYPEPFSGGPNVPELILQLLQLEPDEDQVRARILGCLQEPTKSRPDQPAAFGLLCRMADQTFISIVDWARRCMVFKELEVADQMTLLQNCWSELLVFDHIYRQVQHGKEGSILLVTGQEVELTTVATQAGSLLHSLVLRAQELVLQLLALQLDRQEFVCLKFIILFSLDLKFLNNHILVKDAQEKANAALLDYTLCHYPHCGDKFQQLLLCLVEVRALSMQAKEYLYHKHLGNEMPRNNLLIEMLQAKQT
* = called active by the depositor. The sample as a whole holds a higher share of hits than the screen did.

SMILES	SF1 inhibitor
COc1ccc(C)cc1-n1nnnc1SCc1nc2ccccc2s1	-110
C=CCc1c(C)nc(SC)nc1Nc1ccc(C(C)=O)cc1	-14
COC(=O)c1ccc(COc2ccc(-c3nn[nH]n3)cc2)cc1	-24
O=C(/C=C\Nc1cccc(F)c1)c1ccc2c(c1)OCO2	58*
COc1cc(NS(=O)(=O)c2ccc(C)cc2C)cc(OC)c1OC	62*
O=C(Nc1nnc(C2CC2)o1)c1ccc(S(=O)(=O)N2CCCc3ccccc32)cc1	49*
O=c1c2ccccc2nc2c3ccccc3c(N3CCOCC3)nn12	-8
COC(=O)Nc1ccc(OCc2ccccc2)cc1	-72
CCCC12CN3CC(C)(CN(C1)C3c1ccc(OC(C)C)cc1)C2=O (stereo not given)	8
Cc1noc(NS(=O)(=O)c2ccc(NC(=O)c3ccc(Br)o3)cc2)c1C	-3
CCC(=O)Nc1nc(C)cc(SCC(=O)OC)n1	2
Cn1c(-c2ccc3ccccc3n2)nc2cnccc21	-65
COc1ccc(Cl)c(Cn2c(NCc3ccco3)nc3c2c(=O)n(C)c(=O)n3C)c1	49*
FC(F)(F)c1cnc(Nc2ccc(N3CCOCC3)cc2)c(Cl)c1	4
Cc1c(NC(=O)CCC2CCCCC2)c(=O)n(-c2ccccc2)n1C	-10
Nc1nsc2ccccc12	58*
CCC1CCc2c(sc(NC(=O)c3ccoc3C)c2C(N)=O)C1 (stereo not given)	-33
CN(CC(=O)N1CCN(c2ccccc2)CC1)S(=O)(=O)c1cnc[nH]1	6
O=C(CSc1nnnn1-c1ccccc1)NC(=O)Nc1ccc2c(c1)OCCO2	-72
CCN(CC)c1ccc2c(c1)CCCN2	5
CC1(C)CC(OC(=O)c2ccco2)CC(C)(C)N1O	9
CCOC(=O)c1cnc(-n2nc(C)cc2C)nc1NC(C)c1ccccc1 (stereo not given)	49*
Nc1nonc1-c1nc2ccccc2n1Cc1ccc(Cl)cc1	22
CC1Cc2ccccc2N1C(=O)CCNS(=O)(=O)c1cccc2nsnc12 (stereo not given)	7
O=C(O)CCC(=O)N1CCN(c2cccc(Cl)c2)CC1	-10
SMILES	SF1 inhibitor
CC(=O)Nc1ccc(-c2nc3c(C)cccc3[nH]2)cc1	-99
CCc1ccc2oc(-c3cc(N)ccc3Cl)nc2c1	17
CCC(=O)c1ccccc1OCCSc1nc(C)cc(=O)[nH]1	13
O=C(NC1CCCCC1)c1cc2nc3c(c(C(F)(F)F)n2n1)CCCC3	-50
O=C1c2ccccc2C(O)N1Cc1ccc2c(c1)OCO2 (stereo not given)	-14
CC(=O)c1ccc(OCC(O)CN2CCN(Cc3ccc4c(c3)OCO4)CC2)cc1 (stereo not given)	-27
Cc1ccnc(NC(=O)CCCOc2cc(=O)n(C)c3ccccc23)c1	59*
CCOC(=O)c1c(C)c(C(=O)Nc2ccc(N(C)C)cc2)c(C)n1CC	-72
C=CCOc1ccc2c(c1)c(S(=O)(=O)c1ccc(C)cc1)cn2COC	22
C=CCN(C(=O)CCC(=O)Nc1cc(C)on1)C(C(=O)NC(C)(C)C)c1cccc(OC)c1OC (stereo not given)	6
CC(C)(C)NC(=O)CSc1nnc(Cc2ccc3c(c2)OCO3)n1C1CCCCC1	6
CC(=O)c1c(C)[nH]c(C(=O)Nc2ccc(C)cn2)c1C	51*
CCc1ccc2oc(-c3cc(N)ccc3O)nc2c1	56*
O=C(NC1CC1)c1ccc(-c2nc3ccccc3s2)s1	79*
CC(=O)C1=C(C)OC(N)=C(C#N)C1c1ccco1 (stereo not given)	-3
O=C(CC(=O)c1ccccc1)Nc1ccc2c(c1)OCCO2	-61
O=C(O)c1cccc(OCc2ccccc2Cl)c1	-80
COC(=O)c1ccc(C(=O)OC)c(NS(C)(=O)=O)c1	9
COc1cccc(NC(=O)N2CCC(N3CCCCC3)CC2)c1	21
CCc1ccccc1NC(=O)c1nnn(CC(=O)Nc2ccccc2C)c1N	4
Cc1ccc(S(=O)(=O)N(Cc2nccn2C)C(C)C)cc1	9
COc1ccc(-c2cc3nc4n(c(=O)c3s2)CCOC4)cc1	56*
CCC(C)OC(=O)c1[nH]c2c(c1C)C(=O)CC(c1ccc(N(C)C)cc1)C2 (stereo not given)	-57
O=C(Nc1ccc2c(c1)OCO2)c1c(F)cccc1F	-58
COCCn1c(C)cc(C(=O)CSc2nnc(C)s2)c1C	68*
SMILES	SF1 inhibitor
COC(=O)C1=CN(C2CC2)C=C(C(=O)OC)C1c1ccccc1OC	-6
Cc1ccc(C)c(S(=O)(=O)c2c(N)n(/N=C/c3ccco3)c3nc4ccccc4nc23)c1	15
O=C1C/C(=C/NCc2ccccc2)C(=O)N1	6
COCCn1c(C)cc(C(=O)COC(=O)C23CC4CC(CC(O)(C4)C2)C3)c1C	-77
CN(CCc1ccccn1)C(=O)CN(C)S(=O)(=O)c1ccc2c(c1)c(=O)n(C)c(=O)n2C	4
CCC1CCCCN1CCCNC(=O)CNC(=O)Cn1ccc2ccccc2c1=O (stereo not given)	5
COc1ccc(-n2nc(C(=O)NCC(=O)N3CCN(c4ccccn4)CC3)c3ccccc3c2=O)cc1	-60
COc1ccc(-c2c(C)n([O-])c3c([n+]2=O)CCC3)cc1OC	-4
O=C(NCc1ccc(N2CCCC2=O)cc1)c1cn(Cc2ccccc2)nn1	-7
O=C(c1ccccc1F)N1CCN(S(=O)(=O)c2ccc(S(=O)(=O)N3CCCCC3)cc2)CC1	-7
CC(=O)c1cnc2cc(-c3ccccc3)nn2c1C	-50
Nc1nc(Cl)nc2c1ncn2[C@H]1C[C@H](O)[C@@H](CO)O1	79*
Cc1ccc(-c2csc3n[nH]c(=S)n23)cc1	0
FC(F)(F)C(F)(F)C(F)(F)c1nnc2ccc(N3CCOCC3)nn12	8
O=S(=O)(Nc1ccc2c(c1)nc1n2CCOC1)c1ccc(Cl)cc1	5
COc1ccc(C2=CSC3=NCCN23)cc1F	-8
CC(C)(C)n1ncc2c(=O)n(CC(=O)NCc3ccccc3Cl)cnc21	-74
C=CCNc1ncnc2c1cnn2-c1ccc(Cl)cc1	-50
CC(=O)CC1(O)C(=O)N(CN2CCN(c3ccccc3)CC2)c2ccccc21 (stereo not given)	0
Cc1cc(/C=c2/sc3nc4ccccc4n3c2=O)c(C)n1-c1ccccn1	85*
COc1ccc(CCNC(=O)c2nonc2N)cc1OC	1
CCCCCCC(=O)c1c(C)[nH]c(C(=O)OCC)c1C	-53
CCCCOc1ccc(C(=O)O)cc1	12
Cc1cccc(NC(=O)c2oc3c(c2C)C(=O)CC(C)(C)C3)n1	-10
CCN1CCN(c2ncc(C(=O)N3CCCc4ccccc43)c3ccccc23)CC1	-15
O=C(CCc1c[nH]c2ccccc12)NCC1CCCO1 (stereo not given)	-4
CCNC(=O)NC(=O)COC(=O)c1ccccc1SCC(=O)NC(=O)NCC	-69
Cc1ccc(-c2nnc(Nc3ccccc3)o2)cc1	68*
C=CCn1c(NCCc2ccccc2)nc2c1c(=O)n(C)c(=O)n2C	42
O=C(C1COc2ccccc2O1)N1CCc2ccccc21 (stereo not given)	-54
